Reference: PubChem BioAssay (NCI)
Compounds without any hit were thinned out: in the full panel of roughly 79,000, 15% have a hit. Activity calls are given as the source filed them. Rule as the data show it: active = growth inhibition above about 70%; inactive = the rest.

How the values were obtained:
[1] = NCI Yeast Anticancer Drug Screen. Data for the rad50 strain (AID 155);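 also: 0% = growth of vehicle-only cultures of the same strain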; settings: S. cerevisiae rad50 strain growth inhibition, stronger effect = higher value
Method in brief: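 Inhibition values express reduced yeast growth in compound-treated cultures relative to vehicle-treated controls.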

[2] = NCI Yeast Anticancer Drug Screen. Data for the mec2-1 strain (AID 157); settings: S. cerevisiae mec2-1 strain, stronger effect = higher value
Method in brief: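 Growth inhibition is read against vehicle-treated controls after compound exposure of the mec2-1 yeast strain, which is defective in DNA damage repair or cell cycle control.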

[3] = NCI Yeast Anticancer Drug Screen. Data for the sgs1 mgt1 strain (AID 161);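 also: 0% = growth of cultures given vehicle only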; settings: S. cerevisiae sgs1 mgt1 strain, stronger effect = higher value
Method in brief: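 Yeast cells carrying a defined DNA-repair defect were exposed to test compounds. Growth inhibition was measured relative to vehicle-treated controls.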

[4] = NCI Yeast Anticancer Drug Screen. Data for the cln2 rad14 strain (AID 165);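 also: 0% = growth equal to vehicle treated cultures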; settings: S. cerevisiae cln2 rad14 strain, stronger effect = higher value
Method in brief: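 Growth inhibition, relative to vehicle-treated controls, is the read-out. The test organism is a yeast strain with defined genetic alterations, cln2 rad14.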

[5] = NCI Yeast Anticancer Drug Screen. Data for the bub3 strain (AID 167); settings: S. cerevisiae bub3 mutant strain, stronger effect = higher value
Method in brief: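 Steps: expose the mutant yeast strain to compound; grow alongside vehicle-treated cultures; measure growth; express inhibition against the vehicle cultures.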

[6] = NCI Yeast Anticancer Drug Screen. Data for the mlh1 rad18 strain (AID 175); settings: S. cerevisiae mlh1 rad18 strain growth inhibition, stronger effect = higher value
Method in brief: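 Cells of a genetically altered yeast strain, deficient in DNA damage repair, were treated with compound. Their growth was then compared with that of vehicle-treated cultures to give inhibition.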

[7] = at 5.0 µM (retest, dose inferred, filed as 0.5)
[8] = at 50.0 µM (retest, dose inferred, filed as 5.0)

Measured: growth inhibition

O=C1CN(Cc2ccc(Cl)cc2)CC(=O)N2Cc3ccccc3CN12
inactive: [1]; [7] 4% | [1]; [8] -3% | [1]; at 50.0 µM -16.2% | [2]; [7] -4% | [2]; [8] -6% | [2]; at 50.0 µM -13.8% | [3]; [7] 4% | [3]; [8] -13% | [3]; at 50.0 µM -13.2% | [4]; [7] -2% | [4]; [8] 1% | [4]; at 50.0 µM 5.1% | [5]; [7] 6% | [5]; [8] 6% | [5]; at 50.0 µM 64.2% | [6]; [7] -4% | [6]; [8] -3% | [6]; at 50.0 µM -11%

OCc1c2c(cc3c1CC1(C3)Cc3cc4c(c(CO)c3C1)CCC4)CCC2
inactive: [1]; [7] 30% | [1]; at 50.0 µM 8.5% | [2]; [7] 19% | [2]; at 50.0 µM 24.3% | [3]; [7] 22% | [3]; at 50.0 µM 27.1% | [4]; [7] 10% | [4]; at 50.0 µM 46.4% | [5]; [7] 18% | [5]; at 50.0 µM 52.8% | [6]; [7] 27% | [6]; at 50.0 µM 27.4%
active: [1]; [8] 94% | [2]; [8] 97% | [3]; [8] 98% | [4]; [8] 97% | [5]; [8] 97% | [6]; [8] 94%

COc1cc(NS(=O)(=O)c2ccc(NC(C)c3ccc4cccnc4c3O)cc2)nc(OC)n1 (stereo not given)
active: [1]; [8] 81% | [1]; at 50.0 µM 95.1% | [2]; at 50.0 µM 97.2% | [3]; [8] 87% | [4]; [8] 78% | [5]; [8] 88% | [5]; at 50.0 µM 96.8% | [6]; [8] 82% | [6]; at 50.0 µM 97.3%
inactive: [1]; [7] 3% | [2]; [7] 2% | [2]; [8] 40% | [3]; [7] 1% | [3]; at 50.0 µM 69.4% | [4]; [7] -3% | [4]; at 50.0 µM 66% | [5]; [7] -2% | [6]; [7] 5%

Cc1ccc(S(=O)(=O)Nc2ccccc2C=O)cc1
inactive: [1]; [7] 17% | [1]; [8] 54% | [2]; [7] 19% | [2]; [8] 69% | [3]; [7] 16% | [3]; [8] 63% | [4]; [7] 1% | [4]; [8] 50% | [5]; [7] 4% | [5]; [8] 49% | [6]; [7] 14%
active: [1]; at 50.0 µM 99% | [2]; at 50.0 µM 99.3% | [3]; at 50.0 µM 99% | [4]; at 50.0 µM 99% | [5]; at 50.0 µM 98.8% | [6]; [8] 84% | [6]; at 50.0 µM 99.1%

O=C(CN1CCCC1)Nc1nc(-c2ccc(Cl)cc2)cs1
inactive: [1]; [7] 55% | [1]; [8] 69% | [1]; at 50.0 µM 50.5% | [2]; [7] 37% | [2]; [8] 53% | [2]; at 50.0 µM 35.7% | [3]; [7] 54% | [3]; at 50.0 µM 67.5% | [4]; [7] 39% | [4]; [8] 57% | [4]; at 50.0 µM 48.3% | [5]; [7] 45% | [5]; at 50.0 µM 67.6% | [6]; [7] 65% | [6]; at 50.0 µM 64.2%
active: [3]; [8] 87% | [5]; [8] 88% | [6]; [8] 82%

O=[N+]([O-])c1ccc(CCCl)c(CCl)c1
inactive: [1]; [7] -150% | [2]; [7] -48% | [3]; [7] -51% | [4]; [7] -50% | [5]; [7] -55% | [6]; [7] -111%
active: [1]; [8] 94% | [1]; at 50.0 µM 97.4% | [2]; [8] 94% | [2]; at 50.0 µM 98.8% | [3]; [8] 91% | [3]; at 50.0 µM 91% | [4]; [8] 92% | [4]; at 50.0 µM 96.4% | [5]; [8] 79% | [5]; at 50.0 µM 90.3% | [6]; [8] 92% | [6]; at 50.0 µM 89%

O=[N+]([O-])c1ccc(C2=Nn3cnnc3SC2)o1
inactive: [1]; [7] 2% | [1]; [8] 36% | [2]; [7] 5% | [2]; [8] 35% | [2]; at 50.0 µM 20.9% | [3]; [7] 27% | [4]; [7] 1% | [4]; [8] 29% | [5]; [7] 4% | [5]; at 50.0 µM 59.3% | [6]; [7] 18%
active: [1]; at 50.0 µM 81.7% | [3]; [8] 73% | [3]; at 50.0 µM 80.8% | [4]; at 50.0 µM 78.5% | [5]; [8] 75% | [6]; [8] 84% | [6]; at 50.0 µM 86.7%

CN1C/C(=C\c2ccc(Cl)cc2)C(=O)/C(=C/c2ccc(Cl)cc2)C1
active: [1]; [7] 78% | [1]; [8] 98% | [1]; at 50.0 µM 87.2% | [2]; [7] 73% | [2]; [8] 99% | [2]; at 50.0 µM 88.5% | [3]; [7] 79% | [3]; [8] 99% | [3]; at 50.0 µM 91% | [4]; [7] 78% | [4]; [8] 97% | [4]; at 50.0 µM 88% | [5]; [7] 84% | [5]; [8] 97% | [5]; at 50.0 µM 87.8% | [6]; [7] 83% | [6]; [8] 98% | [6]; at 50.0 µM 85.2%

CC(=O)Nc1ccc(-c2ccccc2)cc1[N+](=O)[O-]
inactive: [1]; [7] -3% | [1]; [8] 4% | [1]; at 50.0 µM 14.9% | [2]; [7] -4% | [2]; [8] 0% | [2]; at 50.0 µM 16.6% | [3]; [7] -2% | [3]; [8] 0% | [3]; at 50.0 µM -24.1% | [4]; [7] 0% | [4]; [8] -7% | [4]; at 50.0 µM -113% | [5]; [7] 1% | [5]; [8] 5% | [5]; at 50.0 µM 44.4% | [6]; [7] -2% | [6]; [8] 2% | [6]; at 50.0 µM 41.7%

O=C(/C=C/c1ccc(O)cc1)c1cc(Cl)ccc1O
inactive: [1]; [7] 10% | [2]; [7] 6% | [3]; [7] 36% | [4]; [7] -4% | [5]; [7] 4% | [6]; [7] 7%
active: [1]; [8] 96% | [1]; at 50.0 µM 95.7% | [2]; [8] 97% | [2]; at 50.0 µM 95.7% | [3]; [8] 97% | [3]; at 50.0 µM 92.4% | [4]; [8] 97% | [4]; at 50.0 µM 94.2% | [5]; [8] 97% | [5]; at 50.0 µM 96.5% | [6]; [8] 96% | [6]; at 50.0 µM 93.3%
